Mtb MbtI inh: MbtI salicylate synthase inhibitors, primary screen, biochemical, fluorescence intensity. purified MbtI enzyme, fluorescence intensity read-out. inhibition, % (test concentration not listed). 100,000 compounds, 0.89% hits. AID 493033, 2011; in the data active = inhibition mostly above about 56%, no sharp cut-off; inactive = mostly below about 77%
MenB inh: M. tuberculosis MenB inhibitors, primary screen, biochemical, absorbance; inhibition, % (test concentration not listed); MenB enzyme assay, absorbance read-out; 1,4-dihydroxy-2-naphthoyl-CoA synthase (Mycobacterium tuberculosis (strain ATCC 25618 / …; AID 540299, 2011; 100,000 compounds, 0.43% hits; in the data active = inhibition above about 21%, passing the limit was not always enough
Target sequence (P9WNP5 whole entry, looked up): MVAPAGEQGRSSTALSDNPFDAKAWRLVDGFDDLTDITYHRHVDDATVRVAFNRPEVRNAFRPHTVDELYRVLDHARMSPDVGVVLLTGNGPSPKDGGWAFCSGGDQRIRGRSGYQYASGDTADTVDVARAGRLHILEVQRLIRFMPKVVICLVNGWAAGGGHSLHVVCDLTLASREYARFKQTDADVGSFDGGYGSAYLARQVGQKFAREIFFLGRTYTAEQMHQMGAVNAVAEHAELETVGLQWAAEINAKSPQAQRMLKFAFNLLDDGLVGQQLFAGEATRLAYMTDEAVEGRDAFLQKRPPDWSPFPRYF
AID504770: growth inhibition of E. coli YBA685, primary screen, V. cholerae RctB inhibitors | E. coli YBA685 rctB-dependent plasmid, OD600 growth, 3 h; hits give low values | 130,000 compounds, 0.27% hits | z-score (no concentration beside the values); in the data active = z-score below about -2, passing the limit was not always enough
Polio RdRp inh: poliovirus RdRp elongation inhibitors, primary screen, biochemical, fluorescence polarization, total intensity; poliovirus polymerase elongation; hits give low values; % elongation, % (compound at 16.7 µg/mL); 150,000 compounds, 0.66% hits; AID 588519, 2011; in the data active = % elongation below about 90%
* hit, by the source's call. Shown are actives, neighbours in structure and some others; about 1.4% of the full set was active somewhere.

For O=c1cc(-c2ccccc2)oc2ccccc12 the results were AID504770 0.45.
`O=C(O)CN1C(=O)Cc2ccccc2C1=O` gave Mtb MbtI inh -4, MenB inh -37, AID504770 0.25 and Polio RdRp inh 24*.
CC(OC(=O)c1cc(S(=O)(=O)N(C)C)ccc1N1CCCC1)C(=O)N1CCc2ccccc21 (centres undefined) was read as Mtb MbtI inh 0, MenB inh -2, AID504770 -3* and Polio RdRp inh 103.
O=c1cc(-c2ccccc2)cc(-c2ccccc2)n1O was read as AID504770 -2.2.
`O[N+]1=CC=CCC1=S.On1ccccc1=S.[Zn]` gave Mtb MbtI inh 15, MenB inh 2, AID504770 -4* and Polio RdRp inh 101.
CCc1c(C)nc(SCCOc2ccc(OC)cc2)[nH]c1=O was read as AID504770 0.35.
Screening CC1=NN(c2nc3ccccc3[nH]2)C(=O)C1Cc1ccccc1 (centres undefined) returned Mtb MbtI inh 76*, MenB inh -74, AID504770 -0.85 and Polio RdRp inh 107.
Screening Cc1cc(O)c(C=O)c2c1C(=O)Oc1c(C)c(O)c3c(c1O2)C(O)OC3=O (centres undefined) returned Mtb MbtI inh -33, MenB inh 7, AID504770 0.25 and Polio RdRp inh 66*.
`CCN1CCCc2cc(O)ccc21` gave Mtb MbtI inh 98* and AID504770 0.15.
N#Cc1ccc(NC(=O)CNCCN2CCOCC2)cc1 was read as Mtb MbtI inh -1, MenB inh 1, AID504770 0.05 and Polio RdRp inh 100.
For COCCOc1ccc(C(F)(F)F)cc1Nc1nc2ccccc2o1 the results were Mtb MbtI inh 18, MenB inh -53, AID504770 -0.4 and Polio RdRp inh 87*.
Cc1cc(F)c(F)c(C(=O)N2CCCCCC2)c1Cl was read as Mtb MbtI inh 2, MenB inh 34*, AID504770 1.4 and Polio RdRp inh 103.
N#C/C(=C\c1ccco1)C(=O)Nc1ccccc1 was read as Mtb MbtI inh 4, MenB inh -78, AID504770 -0.15 and Polio RdRp inh 104.
For CCn1c(SCCC#N)nnc1-c1ccncc1 the results were Mtb MbtI inh 2, MenB inh 31*, AID504770 -0.1 and Polio RdRp inh 102.
CCCSc1nc(-c2ccc(OC)cc2)cc(-c2ccccc2OC)c1C#N was read as Polio RdRp inh 88*.
For COc1ccccc1OCC(=O)Nc1sc2c(c1C#N)CCCC2 the results were MenB inh -29, AID504770 -0.4 and Polio RdRp inh 106.
Screening Cc1cc(C)c(NC(=O)c2oc3c(c2C)-c2[nH]ncc2CC3)c(C)c1 returned Polio RdRp inh 108.
COc1ccccc1N1C(=O)C=CC1=O was read as Mtb MbtI inh 98*, AID504770 1.2 and Polio RdRp inh 98.
For COc1cccc(-c2csc(-c3c(N)c(C(=O)c4ccc5c(c4)OCO5)n4ccccc34)n2)c1 the results were Polio RdRp inh 76*.
N/C(=N\N=C1CCCCCC1)SCn1nnc2ccccc2c1=O was read as Mtb MbtI inh 34, MenB inh -15, AID504770 -0.15 and Polio RdRp inh 90*.
For CCNC(=O)CCOc1cccc(C)c1 the results were Mtb MbtI inh 0, MenB inh 2, AID504770 -0.05 and Polio RdRp inh 52*.
For O=C(CCn1c(=O)sc2ccccc21)n1c(=O)sc2ccccc21 the results were MenB inh -20, AID504770 1.8 and Polio RdRp inh 75*.
`COc1ccc(SS(=O)(=O)c2ccc(OC)c(NC(C)=O)c2)cc1NC(C)=O` gave Mtb MbtI inh 91*, MenB inh -17, AID504770 -0.5 and Polio RdRp inh 102.
`C(=N\n1cnnc1)/c1ccc(N2CCOCC2)s1` gave Mtb MbtI inh 9, MenB inh -340, AID504770 -0.4 and Polio RdRp inh 106.
`Clc1cccc(CNCc2cccs2)c1` gave Mtb MbtI inh 1, MenB inh 38*, AID504770 0.8 and Polio RdRp inh 102.
`O=C(CCc1nc(-c2ccccn2)no1)NCc1ccc(F)cc1` gave AID504770 -1.1.
`O=C(CCC(=O)c1ccc(Cl)cc1)OC1CCCCC1=O` (centres undefined) gave Mtb MbtI inh -12, MenB inh -14, AID504770 -0.1 and Polio RdRp inh 66*.
Screening CCN(CC)CCn1c(NCc2ccc(C)o2)nc2ccccc21 returned Mtb MbtI inh -6, AID504770 -0.2 and Polio RdRp inh 103.
For COc1ccc(-n2c(=O)c3ccccc3n(CC(=O)NCCc3ccc(OC)c(OC)c3)c2=O)cc1 the results were Polio RdRp inh 107.
For CC(C)Cc1cc(C(=O)O)nc(=O)[nH]1 the results were Mtb MbtI inh 8, MenB inh 38*, AID504770 1.4 and Polio RdRp inh 99.
For O=C(NCCc1ccc(O)c(O)c1)C(F)(F)F the results were Mtb MbtI inh 85*, AID504770 0.6 and Polio RdRp inh 101.
For Cc1cc(N2CCOCC2)cc(C)[n+]1[O-] the results were Mtb MbtI inh 17, MenB inh 46*, AID504770 -0.45 and Polio RdRp inh 101.
For O=C(CC1S/C(=N\N=C2CCCCC2)NC1=O)Nc1ccc(F)cc1 (centres undefined) the results were Mtb MbtI inh -4, MenB inh -16, AID504770 -0.3 and Polio RdRp inh 99.
`NC1(N)OC(CN2C(=O)c3ccccc3C2=O)CS1` (centres undefined) gave Mtb MbtI inh -5, MenB inh 6, AID504770 -0.7 and Polio RdRp inh 101.
`Cc1ccc(-c2nc(CCNC(=O)c3ccc(C)c(C)c3)cs2)cc1` gave Polio RdRp inh 103.
`CCCNC(=O)Nc1cn(CC(C)C)c(=O)c2ccccc12` gave Mtb MbtI inh 120, MenB inh 1, AID504770 -0.9 and Polio RdRp inh 16*.
`CN(C)CCNC(=O)c1ccc(Br)s1` gave Mtb MbtI inh 0, MenB inh -13, AID504770 0.05 and Polio RdRp inh 89*.
COc1ccc(NC(=O)C(C)n2nnc3sc(-c4ccccc4)cc3c2=O)cc1Cl (centres undefined) was read as Polio RdRp inh 76*.
For Cc1sc(NC(=O)CN2CCOCC2)c(C#N)c1C the results were AID504770 0.2.

Screening results as filed in PubChem.
